TDP1 block = inhibitors of human tyrosyl-DNA phosphodiesterase TDP1 | AID 485290 | Q9NUW8 | actives 0.28% (n = 350,000) | recombinant TDP1, AlphaScreen DNA substrate cleavage | Potency, µM (titrated, usually from 130 µM), inactives show at the top dose activity change, negative = inhibition, hits mostly inhibitors; further: potency means the concentration at half of the fitted maximal effect; nearly all actives have a fitted effect of over 40% in size
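Compounds were preincubated with Tdp1 (1 nM final) for 15 min at room temperature before substrate (15 nM final) started a 5 min reaction; beads (10 ug/ml final) were then added for 10 min before AlphaScreen detection.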
PGK inhibitor = inhibitors of T. brucei phosphoglycerate kinase; P07378; PGK/GAPDH coupled, Kinase-Glo luminescence, 60 min; Potency, µM (series often up to 57.5 µM), for the others: top-dose activity change, negative = inhibition, usual class: inhibitors; actives 0.043% (n = 380,000); AID 602233; further: potency means the concentration at half of the fitted maximal effect; nearly all actives have a fitted effect of over 60% in size
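Luminescent ATP detection (Kinase-Glo Plus) follows a 60-minute room-temperature incubation, with wells lacking PGK as controls. Buffer: 100 mM TEA (pH 7.6), 5 mM MgCl2, 0.01% Tween-20. Coupling enzyme GAPDH (100 nM final) supplies unstable 1,3-BPG in-well.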
FEN1 inh = blocks human flap endonuclease 1; Recombinant FEN1 flap cleavage, fluorescence, 15 min; actives 0.35% (n = 390,000); AID 588795; Potency, µM (series often up to 114 µM), for inactives: top-dose activity change, negative = inhibition, hits mostly inhibitors; further: potency means the concentration at half of the fitted maximal effect; nearly all actives have a fitted effect of over 65% in size
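Reaction started by adding substrate (50 nM final) to 10 nM enzyme after 15 min room-temperature compound preincubation. Reads at 0 and 15 min, with data normalized and fitted to a four-parameter Hill equation.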
Tb PFK block = inhibitors of T. brucei phosphofructokinase; Potency, µM (highest dose often 57.5 µM), inactives show at the highest dose activity, negative = inhibition, usual class: inhibitors; O15648; AID 485367; T. brucei PFK, ADP-Glo luminescence; actives 0.17% (n = 330,000);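 further: potency means the concentration at half of the fitted maximal effect; 0% = uninhibited 1x PFK enzyme wells and -100% = no-enzyme wells; nearly all actives have a fitted effect of over 60% in size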
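1.25 nM PFK with 0.5 mM F6P and 0.1 mM ATP in 0.1 M TEA pH 8.0, 5 mM MgCl2, incubated 45 min at room temperature; ADP measured by ADP-Glo luminescence; compounds titrated up to 57 uM.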
WRN helicase inh = blocks human WRN helicase | WRN helicase unwinding, fluorescent forked duplex, kinetic | Potency, µM (highest dose often 114 µM), for inactives: at the highest dose activity change, negative = inhibition, hits mostly inhibitors | actives 0.46% (n = 360,000) | AID 651768; further: potency means the concentration at half of the fitted maximal effect; nearly all actives have a fitted effect of over 55% in size
Target sequence (Q14191 whole entry, looked up): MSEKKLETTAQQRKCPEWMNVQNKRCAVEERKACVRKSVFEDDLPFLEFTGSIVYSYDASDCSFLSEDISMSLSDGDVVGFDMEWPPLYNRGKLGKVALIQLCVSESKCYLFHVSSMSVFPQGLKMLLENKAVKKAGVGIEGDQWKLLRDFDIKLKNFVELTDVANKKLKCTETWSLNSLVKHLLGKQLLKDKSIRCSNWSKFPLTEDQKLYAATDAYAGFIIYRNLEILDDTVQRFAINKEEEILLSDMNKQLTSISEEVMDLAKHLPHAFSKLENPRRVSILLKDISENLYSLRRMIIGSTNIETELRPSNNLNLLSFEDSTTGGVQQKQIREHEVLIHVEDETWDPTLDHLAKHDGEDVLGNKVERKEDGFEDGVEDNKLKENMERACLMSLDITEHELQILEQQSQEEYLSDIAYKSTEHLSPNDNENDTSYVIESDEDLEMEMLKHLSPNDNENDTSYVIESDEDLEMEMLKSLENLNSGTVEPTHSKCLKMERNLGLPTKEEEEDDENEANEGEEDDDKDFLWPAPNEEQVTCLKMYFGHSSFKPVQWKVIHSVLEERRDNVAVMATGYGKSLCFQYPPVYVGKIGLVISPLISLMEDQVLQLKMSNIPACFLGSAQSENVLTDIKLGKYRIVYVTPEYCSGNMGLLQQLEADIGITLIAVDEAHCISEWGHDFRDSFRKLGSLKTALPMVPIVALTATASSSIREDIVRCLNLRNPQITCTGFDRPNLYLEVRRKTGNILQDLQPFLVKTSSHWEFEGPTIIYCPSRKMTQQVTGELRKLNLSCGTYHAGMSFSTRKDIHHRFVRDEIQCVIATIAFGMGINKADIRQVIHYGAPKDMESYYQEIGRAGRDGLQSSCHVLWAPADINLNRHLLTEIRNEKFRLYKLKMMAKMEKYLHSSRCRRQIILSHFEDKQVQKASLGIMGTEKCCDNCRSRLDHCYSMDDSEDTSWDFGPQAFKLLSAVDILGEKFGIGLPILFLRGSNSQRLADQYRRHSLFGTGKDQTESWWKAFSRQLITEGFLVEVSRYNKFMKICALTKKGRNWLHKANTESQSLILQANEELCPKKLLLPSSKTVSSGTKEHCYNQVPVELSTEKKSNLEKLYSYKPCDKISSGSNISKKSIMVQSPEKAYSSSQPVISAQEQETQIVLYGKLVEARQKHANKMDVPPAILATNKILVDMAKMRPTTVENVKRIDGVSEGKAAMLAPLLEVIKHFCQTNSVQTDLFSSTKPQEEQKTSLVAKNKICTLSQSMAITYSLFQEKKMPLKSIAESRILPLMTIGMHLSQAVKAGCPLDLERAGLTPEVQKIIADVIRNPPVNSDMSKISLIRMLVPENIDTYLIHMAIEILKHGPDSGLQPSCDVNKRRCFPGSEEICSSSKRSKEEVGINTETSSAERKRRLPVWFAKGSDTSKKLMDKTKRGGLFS
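WRN at 20 nM final preincubated with compound 15 min at room temperature; reaction started with 100 nM fluorophore/quencher forked duplex oligonucleotide and 2 mM ATP final. Unwinding followed kinetically by red fluorescence (ex 525, em 598 nm).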
PI5P4Ka inh = inhibitors of human PI5P4K alpha | actives 1.2% (n = 330,000) | max response, % | P48426 | AID 652105 | PI5P4Kalpha enzyme, ADP-Glo luminescence, 60 min; active compounds read low; active means max response of -50% or lower; inconclusive means between -30% and -50%; inactive means -30% or higher; further: value at the top dose of about 77 µM
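Human PI5P4Kalpha with substrate in 0.038 M HEPES pH 7.4, 0.28 mM EGTA, 0.1% CHAPS, 5% DMSO; reaction started with 5 microM ATP (final), 60 min at room temperature. ADP formed read by ADP-Glo luminescence.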
An asterisk follows results filed as active; i = inactive; ? = inconclusive; . = no result shown; ! = repeats disagree; [ ] = another dose, or the depositor's remark. A selection: hits, their analogues and other compounds. The true share with any hit is near 1.5%. Unless noted, the call rests on the fitted dose curve; in most records, active means well fitted curve in the direction sought with a large enough effect; inconclusive means small, poorly fitted or top-dose-only effect, or another doubt; inactive means no such curve, though single readings can be large; an effect the other way counts as inactive or inconclusive. Unless noted, on the % scale 0 is the no-effect control and ±100 the full control effect.

SMILES | TDP1 block | PGK inhibitor | FEN1 inh | Tb PFK block | WRN helicase inh | PI5P4Ka inh
Cc1ccccc1C(=O)Oc1cccc2c(O)cccc12 | 7% | -9% | -2% | -2% | -7% | 16
NC(=O)CSc1nc2ccccc2c(=O)n1-c1ccccc1 | . | -2% | 0% | 0% | -8% | -1
C/C(N)=C(/C#N)C(=O)CSc1nnc(NC(C)C)s1 | . | -16%[11.5 µM] | 35µM* | -27% | ? | .
CN(C)c1nc(-c2ccccn2)nnc1-c1ccccc1 | 10% | 10% | 2% | -4% | -1%[57.1 µM] | -5
C[n+]1c(/C=C/c2ccnc3ccccc23)cc(/C=C/c2ccnc3ccccc23)c2ccccc21 | . | . | 10µM* | . | . | .
COc1cc(OC)c(/C=C/c2ccncn2)c(OC)c1 | . | . | -4% | . | . | .
COc1ccc(Br)cc1C=NNS(=O)(=O)c1ccc(C)cc1 | . | -9% | . | . | 3% | 11
O=C(CC1C(=O)NCCN1CC1CCCCC1)NCc1ccc(F)cc1F (centres undefined) | 3% | 0% | 10% | -10% | 9% | 1
CN(C)c1ccc(/C=C/c2ccnc3ccccc23)c(N)c1 | . | . | 8% | . | . | .
COc1cc(CNc2ncnc3ccc(-c4c(C)noc4C)cc23)cc(OC)c1OC | 9% | . | . | . | . | .
Cn1cc(CN2CCC(C(=O)NC(c3ccc(-c4ccccc4)cc3)c3cnccn3)CC2)c2ccccc21 (centres undefined) | . | . | . | . | 9% | -5
CCOc1cc(C2C(C#N)=C(N)OC3=C2C(=O)CC(C)(C)C3)cc([N+](=O)[O-])c1O (centres undefined) | 0% | i | -6% | -2% | -2% | 3
COc1ccc(C(C(=O)Nc2c(C)cccc2C)n2c(=O)c(-c3ccco3)nc3ccccc32)cc1 (centres undefined) | . | . | . | . | -4% | ?
Oc1ccc(N2CCN(Cc3cc4c(cc3Br)OCCO4)CC2)cc1 | . | -1% | 5% | ? | -8% | -13
O=c1[nH]c(/C=C\c2cccc(F)c2)nc(O)c1[N+](=O)[O-] | . | -8% | 0% | 8% | -30% | -55*
Cc1ccc(Nc2n[nH]c(=S)s2)cc1F | . | i | -5% | . | ? | -76*
COc1cccc(C=C2SC(=S)NC2=O)c1 | . | i | 3% | . | ? | -60*
CCOC(=O)/C=C/c1cc(F)c(S(=O)(=O)N2CCN(S(=O)(=O)c3ccc4c(c3)OCCO4)CC2)cc1F | 1% | . | . | . | . | .
C#CCOCCOCCOCCNc1nc(N2CCN(C(=O)[C@H](CCCN=C(N)N)n3cc(C(N)[C@H](C)CC)nn3)CC2)nc(N2CCN(C(=O)[C@H](CCCN=C(N)N)n3cc(C(N)[C@@H](C)CC)nn3)CC2)n1 (some centres undefined) | 0% | i | 9% | -4% | -32% | -61*
COc1ccc(CNC(=O)c2cc3c(-c4ccc(Cl)cc4)nn(C)c3s2)cc1 | -9% | i | -21% | . | . | .
Cc1cn2c(N)c(C=C3C=C(Cl)C(=O)C(Cl)=C3)c(=O)nc2s1 | -3% | -10% | -1% | 0% | -7% | -78*
O=C1C=CC(=O)C(C2=C3C(=O)N(CCc4ccccc4)CC(=O)N3CCC2)=C1 | 3% | -2% | 7% | -5% | 40µM* | -72*
O=C(O)c1cccc(-n2cccc2/C=C2\SC(=O)N(Cc3ccccc3F)C2=O)c1 | 8.9µM* | ? | 8% | ? | ? | 0
Cc1ccc(Nc2nnc(SCC(=O)NCC3CCCO3)s2)cc1C (centres undefined) | -1% | 0% | -20% | 0% | -11% | -1
CC(=O)N1CCc2cc(Br)cc(S(=O)(=O)N3CCC(C(=O)Nc4ccc(C(C)C)cc4)CC3)c21 | 4% | -12% | 89µM* | . | . | .
SMILES | TDP1 block | PGK inhibitor | FEN1 inh | Tb PFK block | WRN helicase inh | PI5P4Ka inh
O=C(COC(=O)c1ccc([N+](=O)[O-])s1)Nc1ccc(F)cc1 | 3% | -8% | -17% | -14% | 27% | -4
COc1ccc([N+](=O)[O-])cc1NC(=O)Cn1ccsc1=N | 3% | i | -4% | 1% | 12% | 2
CCOC(=O)c1c(NC(C)=O)sc2c(O)cccc12 | -6% | -3% | 4% | -6% | 4% | 2
Cc1cc(NS(=O)(=O)c2ccc(NC(=O)c3cc4c(=O)n5ccccc5nc4s3)cc2)nc(C)n1 | 40µM* | -6% | -26% | -4% | ? | ?
Cc1ccccc1OCCCN1CCCC1 | -6% | i | -5% | -5% | 9% | .
CCO/C(C)=C1/SC(=S)NC1=O | -8% | -6% | 3% | 2% | ? | -63*
CCOC(=O)N1CCC(=NNC(=O)Cn2ccc(C(F)(F)F)n2)CC1 | 8% | i | -2% | -11% | -5% | -2
CN(Cc1ccccc1)C(=O)c1csc([C@@H]2C[C@H](O)[C@@H](CO)O2)n1 | . | . | . | . | 12%[57.1 µM] | 0
CCN(CC)C(=O)c1[nH]cnc1C(=O)Nc1ccc(Cl)cc1 | 2% | i | -13% | -2% | -6% | 7
Cc1ccc(OCC(=O)Nc2ccc(C(=O)Nc3ccccc3C(=O)O)cc2)cc1C | . | -21% | . | . | -1% | -27
C#CCOCCOCCOCCNc1nc(N2CCN(C(=O)Cn3cc(CC(C)O)nn3)CC2)nc(N2CCN(C(=O)[C@H](C)n3cc(CCCN=C(N)N)nn3)CC2)n1 (some centres undefined) | -7% | -5% | ? | -10% | -2%[11.6 µM] | -80*
CCOC1=C2[C@H](c3ccccc3Cl)N(S(=O)(=O)c3ccc(C)cc3)C[C@H]2C(C#N)(C#N)C(C#N)(C#N)C1 | . | . | . | . | -14% | -62*
Oc1cc2ccccc2cc1-c1n[nH]c(=S)o1 | 2% | -2% | 5% | -3% | -25% | -73*
Cc1ccc(S(=O)(=O)N2CC=C(c3ccc(F)cc3)CC2)cc1 | 3% | -3% | -14% | 0% | 4% | 0
C#CCOCCOCCOCCNc1nc(N2CCN(C(=O)CCCCCCCCCCNC(=O)[C@H](CCCCN)n3cc(CCO)nn3)CC2)nc(N2CCN(C(=O)CCCCCCCCCCNC(=O)[C@H](CCCCN)n3cc(CCO)nn3)CC2)n1 | 14% | 13% | 79µM* | 30% | -10% | -67*
Cc1nnc(SCC(=O)N/N=C/c2cc(Cl)c(O)c(Cl)c2)s1 | -14% | -5% | -12% | 6% | -14% | -79*
C=Cc1cc(F)c(S(=O)(=O)N2CCN(S(=O)(=O)c3ccc4c(c3)OCCO4)CC2)cc1F | 1% | . | . | . | . | .
NNc1nccc(Nc2ccccc2C(=O)O)n1 | 1% | -10% | -23% | -3% | ? | -54*
CSc1ccccc1NC(=O)c1noc2c1CCC2 | 16µM* | ? | ? | 17µM* | ? | .
COc1cc(/C=C2\SC(=S)N(NS(=O)(=O)c3ccccc3)C2=O)ccc1O | . | 0% | -22% | 14% | 50µM* | -61*
O=c1c2c(-c3ccccc3)csc2ncn1/N=C/c1cccc([N+](=O)[O-])c1O | 7% | 0% | 6% | 2% | -6% | -103*
CC1(C(=O)Nc2nc3ccccc3s2)CC1(Br)Br (centres undefined) | . | -4% | -4% | 3% | -14% | 9
Cc1nn(C)c2c1c(-c1ccccc1)cc(=O)n2CC(=O)NC(C)c1ccccc1 (centres undefined) | . | ? | 0% | . | . | .
O=C(c1ccccc1)C(c1ccccc1)[n+]1csc2ccccc21 (centres undefined) | . | . | -6% | . | . | .
O=C1c2ccccc2C(=Cc2cccnc2)c2ccccc21 | . | i | . | . | -4% | -54*
O=C(COC(=O)c1c2c(nc3ccccc13)/C(=C/c1ccco1)CC2)NC1CCCC1 | . | -16% | -17% | -21% | 32µM* | -71*
C#CCOCCOCCOCCNc1nc(N2CCN(C(=O)CCCCCCCCCCNC(=O)Cn3cc(C[C@@H](C)O)nn3)CC2)nc(N2CCN(C(=O)CCCCCCCCCCNC(=O)[C@H](CCCCN)n3cc(C[C@@H](C)CC)nn3)CC2)n1 | . | -8% | 50µM* | ? | ? | ?
Cc1nnc(SCC(=O)Nc2sc3c(c2C#N)CCCC3)[nH]c1=O | 6% | 0% | -1% | -11% | -31% | -52*

Assay outcomes (PubChem)
